Results from PubChem BioAssay AID2620 (National Center for Advancing Translational Sciences (NCATS), 2010).
Records with an inconclusive call do not appear. Calls follow the shape of the dose curve; as a rule, active = well fitted curve in the direction sought with a large enough effect; inconclusive = small, poorly fitted or top-dose-only effect, or another doubt; inactive = no such curve, though single readings can be large or run the other way.

target: Pyruvate kinase PKM (Homo sapiens) (UniProt P14618); assay: Secondary LDH Assay for Activators of Human Pyruvate Kinase M1 Isoform: for Probe SAR; settings: purified hPK-M1, LDH-coupled NADH fluorescence kinetic; series mostly up to 58.2 µM; activity change, negative = inhibition: at the top concentration; also: % of control where 0% means no effect
Sequence (P14618 whole entry, looked up, canonical isoform): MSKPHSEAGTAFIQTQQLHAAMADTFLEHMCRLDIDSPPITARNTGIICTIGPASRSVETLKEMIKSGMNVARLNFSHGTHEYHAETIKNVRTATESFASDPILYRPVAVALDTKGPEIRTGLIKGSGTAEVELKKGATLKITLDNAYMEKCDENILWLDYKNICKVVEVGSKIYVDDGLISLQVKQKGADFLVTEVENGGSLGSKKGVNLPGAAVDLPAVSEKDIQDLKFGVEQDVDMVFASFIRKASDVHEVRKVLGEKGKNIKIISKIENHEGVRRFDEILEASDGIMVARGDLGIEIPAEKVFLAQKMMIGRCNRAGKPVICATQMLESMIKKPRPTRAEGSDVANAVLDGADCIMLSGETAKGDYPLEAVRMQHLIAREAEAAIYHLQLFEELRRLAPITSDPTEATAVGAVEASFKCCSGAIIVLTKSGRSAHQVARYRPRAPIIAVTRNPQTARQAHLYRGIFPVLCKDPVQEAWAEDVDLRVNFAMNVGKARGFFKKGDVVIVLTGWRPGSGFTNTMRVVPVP
In short: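 10 nM hPK-M1 coupled to 1 uM LDH, with 0.1 mM PEP, 4.0 mM ADP, 0.2 mM NADH, 50 mM Tris pH 8.0, 200 mM KCl, 15 mM MgCl2 (final). NADH fluorescence depletion followed kinetically 3-6 min; initial rates normalized to uninhibited controls.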

Activity change, negative = inhibition, inactive:
Cc1ccc(NS(=O)(=O)c2ccc3c(c2)N(C)C(=O)CO3)cc1C 3.09%
COc1cccc(NS(=O)(=O)c2ccc3c(c2)CCC(=O)N3)c1 3.28%
COc1cccc(Cn2ncc3c4sc(SC)cc4n(C)c3c2=O)c1 5.9%
Cc1ccc(Cl)cc1NS(=O)(=O)c1cc2c(cc1F)NC(=O)CC2 9.43%
Cc1ccc(NS(=O)(=O)c2ccc(N3CCCC3=O)cc2)cc1C 3.2%
Cc1ccc(NS(=O)(=O)c2ccc3c(c2)oc(=O)n3C)cc1C 9.95%
Cc1ccc(NS(=O)(=O)c2ccc3c(c2)N(C)CCO3)cc1C 6.74%
CCNc1cccc(S(=O)(=O)N2CCN(S(=O)(=O)c3ccc4c(c3)OCCO4)CC2)c1 -3.37%
Cc1ccc(NS(=O)(=O)c2cccc(C(=O)O)c2)cc1C 8.05%
Cc1ccc(Nc2c(-c3ccsc3)nc3cccc(C)n23)cc1 -5.94%
COc1ccc(OC2=NS(=O)(=O)c3ccccc32)cc1 8.93%
Cc1ccc(NS(=O)(=O)c2cc3c(cc2-c2ccsc2)NC(=O)CO3)cc1C 11.5%
CC(C)Nc1cccc(S(=O)(=O)N2CCCN(S(=O)(=O)c3ccc4c(c3)OCCO4)CC2)c1 2%
Cc1cc(N2C(=O)c3ccccc3C2=O)n[nH]1 -2.21%
O=C1c2ccccc2C(=O)N1c1cccc(Cl)c1 -4.02%
Cc1c(Cl)cccc1NS(=O)(=O)c1cc2c(cc1F)NC(=O)CC2 4.48%
COc1ccc(N2C(=O)c3ccccc3C2=O)cc1 6.4%
Cc1ccc2nc(-c3cccs3)c(Nc3ccccc3)n2c1 -2.02%
O=C1c2ccccc2C(=O)N1c1nccs1 3.93%
COc1cccc(N2C(=O)c3ccccc3C2=O)c1 6.23%
CC(=O)Nc1ccc(S(=O)(=O)Nc2ccc(C)c(C)c2)cc1 3.42%
Cc1ccc(-c2nc3cnccn3c2Nc2ccc(C(C)C)cc2)o1 12.3%
O=S1(=O)N=C(Oc2ccccc2)c2ccccc21 3.28% [at 82.8 µM]
Cc1ccc(NS(=O)(=O)c2cc3c(cc2F)NC(=O)CC3)cc1Cl 4.31%
COc1ccc(-c2nc3cccc(C)n3c2Nc2ccc(C)cc2)cc1 2.94%
O=C1CCc2cc([S+](=O)([O-])Nc3ccc(N[S+](=O)([O-])c4ccc5c(c4)CCC(=O)N5)cc3)ccc2N1 -2.5%
N#Cc1cccc(NS(=O)(=O)c2ccc3c(c2)CCC(=O)N3)c1 -1.28%
COc1ccc(S(=O)(=O)Nc2ccc(C)c(C)c2)cc1 16%
Fc1ccccc1-c1ccc(-c2nc3ccc(Cl)cn3c2Nc2ccc(Cl)cc2)o1 13.2%
CSc1cc2c(s1)c1cnn(Cc3cccc(N)c3)c(=O)c1n2C -11.2%
